Results filed as inconclusive are left out. Some structures have more than one record in an assay (separate samples or runs), and their calls can disagree. Activity calls are given as the source filed them. Calls come from the whole dose curve.

Test [1] concerns the target Acetylcholinesterase (Homo sapiens) (UniProt P22303). As to the kind of experiment: Acetylcholinesterase (AChE) small molecule antagonists: colormetric cell-based qHTS assay (AID 1347395). Note: nearly all actives have a fitted effect of over 30% in size. Note: potency is the fitted concentration of half-maximal effect. In a few lines:
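Homogeneous whole-cell format. SH-SY5Y cells seeded overnight, dosed with compound (30 min, 37 C, 5% CO2), then given DTNB/acetylthiocholine cocktail for 90 min at 37 C; colorimetric signal.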

The target is the same in test [2]. As to the kind of experiment: Acetylcholinesterase (AChE) small molecule antagonists: enzyme-based qHTS assay (AID 1347397). Note: nearly all actives have a fitted effect of over 55% in size. Note: potency is the fitted concentration of half-maximal effect. The note with it: Potency: AChE enzyme activity inhibition; outcome: AChE enzyme activity inhibition. The method, boiled down:
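Compound or DMSO vehicle was pin-transferred onto recombinant human AChE (50 mU/mL as dispensed) and left 30 min at room temperature. Acetylthiocholine with DTNB then started the reaction, read colorimetrically 10 min later.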

For test [3] the target is unchanged. As to the kind of experiment: Acetylcholinesterase (AChE) small molecule antagonists: fluorescence cell-based qHTS assay (AID 1347398). Note: nearly all actives have a fitted effect of over 50% in size. Note: potency is the fitted concentration of half-maximal effect. The settings on record: Potency: AChE activity; outcome: AChE activity. The method, boiled down:
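Using neuroblastoma SH-SY5Y cells as the enzyme source, test chemicals are preincubated 30 min at 37 C; AChE-driven acetylthiocholine cleavage is then quantified by thiocholine-dependent Thiolite Green fluorescence after 40 min at room temperature.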

The target is the same in test [4]. As to the kind of experiment: Acetylcholinesterase (AChE) small molecule antagonists: enzyme-based qHTS assay with human liver microsomes (AID 1347399). Note: nearly all actives have a fitted effect of over 60% in size. The settings on record: Potency: qHTS inhibition; outcome: qHTS inhibition. In a few lines: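 Recombinant human AChE (50 mU/mL in the enzyme mix) and human liver microsomes (0.25 mg/mL final) were preincubated with compound and NADPH (0.25 mg/mL final) for 30 min at 37 C. Acetylthiocholine/DTNB was then added; thiocholine was read colorimetrically after 10 min at room temperature.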

Chain of Acetylcholinesterase (Homo sapiens) (P22303 whole entry, looked up): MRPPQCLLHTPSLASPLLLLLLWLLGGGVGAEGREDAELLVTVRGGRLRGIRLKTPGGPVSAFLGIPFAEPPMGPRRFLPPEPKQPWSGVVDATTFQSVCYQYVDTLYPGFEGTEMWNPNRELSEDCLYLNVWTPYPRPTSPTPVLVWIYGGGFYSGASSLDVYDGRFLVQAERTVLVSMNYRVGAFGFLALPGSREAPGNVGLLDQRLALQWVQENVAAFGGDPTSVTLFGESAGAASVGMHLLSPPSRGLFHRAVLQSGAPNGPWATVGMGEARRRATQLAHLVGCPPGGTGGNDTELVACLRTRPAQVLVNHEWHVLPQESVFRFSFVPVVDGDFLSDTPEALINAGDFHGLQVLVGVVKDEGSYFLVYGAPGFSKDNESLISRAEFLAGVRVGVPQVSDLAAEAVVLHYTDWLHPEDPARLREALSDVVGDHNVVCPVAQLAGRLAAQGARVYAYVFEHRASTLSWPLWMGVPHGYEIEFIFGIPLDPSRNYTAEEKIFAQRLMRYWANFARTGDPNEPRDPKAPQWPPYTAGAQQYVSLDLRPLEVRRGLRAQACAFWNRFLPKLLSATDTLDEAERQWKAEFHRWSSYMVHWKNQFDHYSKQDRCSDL

For `Cc1cccc2n[nH]nc12`, the Potency entry in test [1], in test [2], in test [3] and in test [4] was “inactive” in each case.

As for `CNc1ncnc2nc[nH]c12`, the Potency entry in test [1], in test [2], in test [3] and in test [4] was “inactive” each time.

Take `COc1cc(/C=C/C(N)=O)cc(OC)c1OC`: the Potency result in test [1], in test [2], in test [3] and in test [4] was “inactive” throughout.

For `CCC(C)(C)c1cc(O)c(C(C)(C)CC)cc1O`, the Potency result in test [1], in test [2], in test [3] and in test [4] was “inactive” in each case.

Turning to `CSc1ccc2c(c1)N(CCC1CCCCN1C)c1ccccc1S2` (stereo not given), the Potency in test [1] is 70.7 µM (active); in test [2], 79.3 µM (active) and inactive; in test [3] it was 31.6 µM (active). For the same compound, the Potency result in test [4] is “inactive”.

As for `CCCCCCCCCCCC(=O)OCC(O)CO` (stereo not given), the Potency result in test [1], in test [2], in test [3] and in test [4] was “inactive” throughout.

In the case of `CCCCNC(=O)NCCCC`, the Potency result in test [1], in test [2], in test [3] and in test [4] was “inactive” in each case.

As for `[O-][N+](=Nc1ccccc1)c1ccccc1`, the Potency result in test [1], in test [2], in test [3] and in test [4] was “inactive” each time.

`CC(=O)c1ccc(Cl)c(Cl)c1Cl`: the Potency entry in test [1], in test [2], in test [3] and in test [4] was “inactive” throughout.

Consider `CCCCCCc1ccc(-c2ccc(C#N)cc2)cc1`, for which the Potency result in test [1], in test [2], in test [3] and in test [4] was “inactive” in each case.

For `COC(=O)c1ccc(O)cc1`, the Potency entry in test [1], in test [2], in test [3] and in test [4] was “inactive” throughout.

Turning to `OB(O)O`, the Potency entry in test [1], in test [2], in test [3] and in test [4] was “inactive” each time.

In the case of `C=C(C)OC(C)=O`, the Potency result in test [1], in test [2] and in test [4] was “inactive” throughout. In test [3], the Potency is 32.7 µM (active) and inactive.

In the case of `CC1=C(C=O)C(C)(C)CCC1`, the Potency result in test [1], in test [2], in test [3] and in test [4] was “inactive” throughout.

With `CCCCN(CCCC)c1ccc(C(=O)c2ccccc2C(=O)O)c(O)c1`, the Potency result in test [1], in test [2], in test [3] and in test [4] was “inactive” throughout.

Regarding `O=C(CCCCCCCCC#CI)Oc1ccccc1`, the Potency result in test [1], in test [2], in test [3] and in test [4] was “inactive” in each case.

Consider `O=C(CCc1ccc(O)cc1)c1c(O)cc(O)cc1O`, for which the Potency entry in test [1], in test [3] and in test [4] was “inactive” in each case. The Potency in test [2] is 57.7 µM (active).

As for `CCCCCCCCCCCCCCC(=O)NC(CO)CCCCCCCCCCCCCC` (stereo not given), the Potency result in test [1], in test [2], in test [3] and in test [4] was “inactive” throughout.

In the case of `CCCCCCCCCCCCCCCCCCN(C)C`, the Potency entry in test [1], in test [2], in test [3] and in test [4] was “inactive” in each case.

In the case of `Cc1cccc(C)c1O`, the Potency entry in test [1], in test [2], in test [3] and in test [4] was “inactive” each time.

As to `O=C1Nc2ccc([N+](=O)[O-])cc2C1=O`, the Potency entry in test [1], in test [2], in test [3] and in test [4] was “inactive” throughout.

For `CCOC(=O)c1ccc(N)cc1`, the Potency result in test [1], in test [2], in test [3] and in test [4] was “inactive” each time.

With `C=CCOC(=O)C(=C)C`, the Potency entry in test [1], in test [2], in test [3] and in test [4] was “inactive” in each case.

As for `CCC(C)(O)CCC=C(C)C` (stereo not given), the Potency entry in test [1], in test [2], in test [3] and in test [4] was “inactive” throughout.

`CCOC(=O)CCC(C)=O`: the Potency result in test [1], in test [2], in test [3] and in test [4] was “inactive” throughout.

As to `C[C@]1(Cn2ccnn2)[C@H](C(=O)O)N2C(=O)C[C@H]2S1(=O)=O`, the Potency result in test [1], in test [2], in test [3] and in test [4] was “inactive” in each case.

With `CCCCC(CC)COC(=O)C(C#N)=C(c1ccccc1)c1ccccc1` (stereo not given), the Potency result in test [1], in test [2], in test [3] and in test [4] was “inactive” each time.

Take `CCCNC(C)C(=O)Nc1c(C)csc1C(=O)OC` (stereo not given): the Potency result in test [1], in test [2], in test [3] and in test [4] was “inactive” throughout.

For the compound `O=[N+]([O-])c1cccc(S(=O)(=O)O)c1`, the Potency entry in test [1], in test [2], in test [3] and in test [4] was “inactive” each time.

For the compound `CN(C)C(=S)SC(=S)N(C)C`, the Potency in test [1] is 56.4 µM (active) and inactive; in test [3], 35.6 µM (active) and inactive. In addition, the Potency entry in test [2] and in test [4] was “inactive” throughout.

As to `CCCCC(CC)COC(=O)CS` (stereo not given), the Potency entry in test [1], in test [2], in test [3] and in test [4] was “inactive” in each case.

As to `Cc1cccc(O)c1`, the Potency result in test [1], in test [2], in test [3] and in test [4] was “inactive” each time.

Consider `CS(=O)(=O)OCCCCOS(C)(=O)=O`, for which the Potency result in test [1], in test [2], in test [3] and in test [4] was “inactive” each time.

With `CCC(C)C1N=C(C)C(C)S1` (stereo not given), the Potency entry in test [1], in test [2], in test [3] and in test [4] was “inactive” in each case.

On to `OCCCCCCCl`, for which the Potency entry in test [1], in test [2], in test [3] and in test [4] was “inactive” each time.

As to `Cc1cc2c(cc1S(N)(=O)=O)S(=O)(=O)CCC2`, the Potency in test [1] is 17.4 µM (active). Moreover, the Potency entry in test [2], in test [3] and in test [4] was “inactive” in each case.

As to `CC(O)CC(C)O` (stereo not given), the Potency result in test [1], in test [2], in test [3] and in test [4] was “inactive” each time.

As to `COc1ccccc1O`, the Potency entry in test [1], in test [2], in test [3] and in test [4] was “inactive” throughout.

In the case of `CCCCN1CCCC[C@H]1C(=O)Nc1c(C)cccc1C`, the Potency result in test [1], in test [2], in test [3] and in test [4] was “inactive” in each case.

On to `COC(=O)c1c(C)cc(O)c(C)c1O`, for which the Potency entry in test [1], in test [2], in test [3] and in test [4] was “inactive” throughout.

As for `c1ccc(Oc2ccccc2)cc1`, the Potency entry in test [1], in test [2], in test [3] and in test [4] was “inactive” throughout.

Consider `O=CN(CCO)CCO`, for which the Potency result in test [1], in test [2], in test [3] and in test [4] was “inactive” in each case.

Consider `O=C(O)c1cc(C(=O)O)cc(S(=O)(=O)O)c1`, for which the Potency result in test [1], in test [2], in test [3] and in test [4] was “inactive” each time.

In the case of `S=C([S-])NCCNC(=S)[S-].S=C([S-])NCCNC(=S)[S-].[Mn+2].[Zn+2]`, the Potency in test [1] and in test [3] was 30.9 µM (active) each time. For the same compound, the Potency entry in test [2] and in test [4] was “inactive” each time.

In the case of `C=Cc1cccc(C)c1`, the Potency result in test [1], in test [2], in test [3] and in test [4] was “inactive” throughout.

Consider `CC(C)(Oc1ccc(Cl)cc1)C(=O)OCCCOC(=O)C(C)(C)Oc1ccc(Cl)cc1`, for which the Potency entry in test [1], in test [2], in test [3] and in test [4] was “inactive” each time.

Turning to `Cc1cccc(NC(=S)N(C)C)c1`, the Potency result in test [1], in test [2], in test [3] and in test [4] was “inactive” each time.

Regarding `C[C@H]1C[C@@H](O)CC(C)(C)C1`, the Potency result in test [1], in test [2], in test [3] and in test [4] was “inactive” each time.

As for `CC(C)CC=O`, the Potency entry in test [1], in test [2], in test [3] and in test [4] was “inactive” each time.

Turning to `CC(C)(C)NCCO`, the Potency entry in test [1], in test [2], in test [3] and in test [4] was “inactive” each time.

As to `O=C(O)Cc1cc(I)c(Oc2cc(I)c(O)c(I)c2)c(I)c1`, the Potency entry in test [1], in test [2], in test [3] and in test [4] was “inactive” throughout.

With `CC1=CC[C@H](CC=O)C1(C)C`, the Potency result in test [1], in test [2], in test [3] and in test [4] was “inactive” each time.

Regarding `CC(=O)N1C[C@H](O)C[C@H]1C(=O)O`, the Potency entry in test [1], in test [2], in test [3] and in test [4] was “inactive” throughout.

As for `CN(C)CCCOC1(Cc2ccccc2)CCCCCC1`, the Potency entry in test [1], in test [2], in test [3] and in test [4] was “inactive” throughout.

In the case of `O=C(NCCN1CCOCC1)c1ccc(Cl)cc1`, the Potency entry in test [1], in test [2], in test [3] and in test [4] was “inactive” throughout.

The values are drawn from PubChem BioAssay (Tox21).
